Results published in the supplement of paper PMC11417369.
± gives the standard deviation of the averaged measurements. In all, about 25,000 sequences were measured (“ln(normalized median fluorescence intensity)”: median about 8.6, highest 2% from about 10 on). Shown is part of a subset that was picked to be rich in the highest values.

The sequences below were run on PfAP2-EXP AP2 domain (GST-tagged) (assay: gcPBM binding intensity (ln(normalized median fluorescence intensity)); higher = stronger DNA binding).
How it was run: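 For binding intensity, the highest Masliner-normalised natural-log median intensity across replicate spots of either probe orientation was taken. Protein bound to the array was stained with Alexa488 anti-GST antibody and scanned at 488 nm. The protein, GST-tagged P. falciparum DNA-binding domains from E. coli at about 25 μg on average, had been applied for 1 h to an Agilent 4 × 180k array of primer-extended double-stranded 36-bp intergenic genomic probes and negative controls.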

Row | Sequence | gcPBM binding intensity (ln)
1 | ATATAAATATAAACATGTACATATATATATATATAT [XGTACX_site2824] | 10.3 ± 0.79
2 | ATCTGACAAAAGTGTACACATATATATATATATATA [CACACA_site4814] | 10.2 ± 0.61
3 | TTTTCATATATTTATTGTACATATTACATATATAAT [XGTACX_site2425] | 8.71 ± 0.23
4 | ATATATATGTATATATGTACATATATGTATATATAT [XGTACX_site4772] | 8.66 ± 0.17
5 | TTTAAGCGTTCACTGCTGCACTTTTATGTTGTGACC | 8.71 ± 0.51
6 | TATACTTTATATATTTTGTATATATATTTTTTTTAT [TGCATGCA_negctrl_site530] | 8.43 ± 0.31
7 | AATCTTCTTAATTGTAGTACACAATTTATAAACAAA [XGTACX_site8706] | 8.61 ± 0.3
8 | AGGATACACAGACACACACACATATATATATATATA [CACACA_site907] | 10 ± 0.45
9 | AAAAAATGTTAAAAAAGTACTTTCTTTATTTAATAA [XGTACX_site2908] | 8.07 ± 0.4
10 | AACATATTTATATACACACACATATTTATATGAAAT [CACACA_site6268] | 8.39 ± 0.33
11 | GTAAATATATAAACATGTACATATATAAATATATAA [XGTACX_site7262] | 8.51 ± 0.33
12 | AAAAAATAAATAAACATAAATAAATAAATAAATATA [XGTACX_negctrl_site340] | 8.49 ± 0.33
13 | TACTATTTAAAATATGAACACACATTATTTGTTTTA [CACACA_site8870] | 8.13 ± 0.3
14 | TTTAATCAATGATTTAATGAAAAAAGCAAAAAAAAA [GTGCAC_negctrl_site213] | 8.38 ± 0.45
15 | GTATATATATATTTATGTACTTACCTACATAATTAT [XGTACX_site4435] | 8.84 ± 0.24
16 | ATATATATATATATATGTACATATATTCGATTATTA [XGTACX_site557] | 10.29 ± 0.049
17 | TCTTTTAAACAGTACACACACACATCTATATTTATA [CACACA_site6559] | 8.755 ± 0.078
18 | TATATATTATATATATGTACATATTGTTGTGTATAT [XGTACX_site767] | 8.63 ± 0.29
19 | ATATATATATATGTGTGTACTTAAAAATATAATGCA [XGTACX_site7753] | 10.2 ± 0.14
20 | ATATATATAATATATTGTACATATAATATATATATA [XGTACX_site4792] | 9.24 ± 0.042
21 | AAAAAAAATTAAAATAAAATATAAATATAAAATATA [GTGCAC_negctrl_site714] | 8.23 ± 0.24
22 | ATAAATATATATATAGTGCATATAAGCCACCTTCAA [GTGCAC_site9628] | 8.86 ± 0.014

Row | Sequence | gcPBM binding intensity (ln)
23 | TATTTAATTACATGAACACACATTAGATATTTTTAA [CACACA_site7405] | 8.14 ± 0.44
24 | CATATTTTTTCTTAAACACACACATATATATATATA [CACACA_site8920] | 10.1 ± 0.41
25 | AAATAACAAATTTTTAAAATGTATATATATATATAT [TGCATGCA_negctrl_site219] | 10.2 ± 0.74
26 | TTTTCATTTTTCTTTACACACATATATTTATTTATA [CACACA_site7119] | 8.94 ± 0.4
27 | GTGAATATTAAAAAATGTACACAATTATATGTATAT [XGTACX_site4834] | 8.49 ± 0.28
28 | AAAAAAAAGAAACACACACACATACACATAAATATA [CACACA_site3807] | 8.79 ± 0.47
29 | ATATTAATATACATATGTACATATATATATATATAT [XGTACX_site7425] | 10.2 ± 0.24
30 | ATAAATATACATTATACCGACCATGTGGATATTATA [XGTACX_negctrl_site241] | 8.43 ± 0.49
31 | ATATATATATATATAAAGTGAAGTATGAGGGAAATA [XGTACX_negctrl_site497] | 10.1 ± 0.3
32 | AAAAAAATATAAATACGTACATATATATATATATAT [XGTACX_site432] | 10.2 ± 0.46
33 | AAAAAAAAAAAAAATACACACATATATATATATATA [CACACA_site85] | 10.1 ± 0.34
34 | TTAAATATAATATTATGTACTAAATATTTTTTTATT [XGTACX_site6121] | 8.09 ± 0.37
35 | TATAAAAAAAAAAAATATATATATATATAAATATAA [TGCATGCA_negctrl_site367] | 8.2 ± 0.31
36 | AAAAGTCTTCAAATTTGTACATATATATATATATAT [XGTACX_site3404] | 10.29 ± 0.092
37 | AAAAAAAAAAAAAAAAATATATTTATGAAATAAAAA [TGCATGCA_negctrl_site262] | 8.405 ± 0.078
38 | ACTTCCTATATTTATGCATGCATTTTATTAAAAAAT [TGCATGCA_site747] | 9.92 ± 0.16
39 | ATACACTAGAAAATTTTATAGTATTATTAATGTTAA [GTGCAC_negctrl_site101] | 8.19 ± 0.42
40 | AATTTCTATTTTGTGAGTACATACTCCTATTATATA [XGTACX_site3210] | 8.78 ± 0.26
41 | ATATCCTACTTCTAGTGTACATATATGGACTGATGA [XGTACX_site3683] | 8.87 ± 0.35
42 | TTTTTTTTTTTTTTTTTTAAACACCTCAAAAAAAAA [CACACA_negctrl_site807] | 8.04 ± 0.36
43 | TTTCATTAATCTAATAGTACAGAAAATTGAGAAAAA [XGTACX_site8395] | 8.72 ± 0.34
44 | TGTATAAATATAATCACACATATATATATATATATA [CACACA_site4365] | 10.3 ± 0.73

Row | Sequence | gcPBM binding intensity (ln)
45 | TTTAAAAATTTGATCAAACACACGTTGCATAAATTA [CACACA_site3945] | 8.87 ± 0.47
46 | TATCGACATTTCATTTGTACATATATACATATATTT [XGTACX_site3346] | 8.64 ± 0.42
47 | AATATTTTATTTTTTCTCATTAAAAATTTTTTTTTT [CACACA_negctrl_site364] | 8.46 ± 0.45
48 | TGAACAATATATAATAGTACATATTTATTTTTTTCT [XGTACX_site4256] | 8.13 ± 0.2
49 | AAAAATAAAAAATATAAAAATATAAAAATATAAAAA [XGTACX_negctrl_site51] | 8.32 ± 0.38
50 | ATATAAATGTATATGACACACATATATATATATATA [CACACA_site889] | 9.91 ± 0.3
51 | AAGACAAAACAAAGAAGTACATATATATATATATAT [XGTACX_site4067] | 10.3 ± 0.4
52 | AAATAAATAAATATACGTACATATATATAATATATA [XGTACX_site5124] | 8.52 ± 0.15
53 | AATATAACTTAGAATTGTACATAAAAAAAAATATAT [XGTACX_site3313] | 8.68 ± 0.35
54 | TTGGCATACAGACACACACACACACCCCCACATATA [CACACA_site590] | 9.43 ± 0.61
55 | TGTAGTCTGGAGAAAAGTACATAGTATCTGGTAACC [XGTACX_site2025] | 8.62 ± 0.38
56 | AAAATATTTCATATATGTACTTAAAAAAAAAAAAAA [XGTACX_site5399] | 8.27 ± 0.38
57 | AAAAAAAAAGAAAAATGTACATACATAAATATATAT [XGTACX_site5664] | 8.57 ± 0.45
58 | TGCTTATCCATTTCTACACACAAAAAAAAAAAAAAA [CACACA_site37] | 8.28 ± 0.28
59 | TAATTTTTTAAACACACACACATATATATATATATA [CACACA_site4230] | 10.2 ± 0.3
60 | CAACAAAAGTTATTTACACACAAAAGGCAAGGAAAT [CACACA_site7013] | 8.94 ± 0.47
61 | TAAAGAGTTACCATTTGTACTTACGCACACATAAAA [XGTACX_site3145] | 8.45 ± 0.37
62 | TATAAATAGATATATACACACTTGTGCAGAATATTA [CACACA_site7112] | 8.63 ± 0.25
63 | TTTTTTTTTTTTTTTTGTACGTAAAAAAATATATAC [XGTACX_site1290] | 8.36 ± 0.22
64 | AAAAAAAAAAAAAAAAGTACATATATTATATATATA [XGTACX_site2983] | 8.9 ± 0.099
65 | ATATATTTACTTAATACACACAAAAAAAAAAAAAAA [CACACA_site3657] | 8.21 ± 0.52
66 | TTATATTATATATATGTGCACATTTTTAAACTTGGA | 8.71 ± 0.27

Row | Sequence | gcPBM binding intensity (ln)
67 | ATTGAAAATTGTTGCACACATAATAATTAAATATAT [CACACA_site1857] | 8.37 ± 0.23
68 | CTTAATATTCTTTAAAGTACACAAAATAAGAATATA [XGTACX_site5489] | 8.87 ± 0.59
69 | TATATATGTTAAAACGTGCACATATATATATATATA [GTGCAC_site9589] | 10.2 ± 0.21
70 | CTTAAAAAAAAAAAATGTACACATAAAAAAAATACA [XGTACX_site6700] | 8.52 ± 0.35
71 | ATATATATATATATATGTACATATTTTAATAATTAA [XGTACX_site8549] | 10.2 ± 0.23
72 | TTATTTTTATATTTTAATTTTAAAAAAATTTTAATT [CACACA_negctrl_site777] | 8.04 ± 0.46
73 | GTTACATACATATACACACACATATATATATATATA [CACACA_site901] | 9.99 ± 0.35
74 | AAAAATAAAAAAAGCACACACATATATATATATATA [CACACA_site1885] | 10.2 ± 0.28
75 | AGAGGGGAAAACATGATGCACTAGTATAACCAAGAA | 9.22 ± 0.34
76 | CATGATATATAAATATGTACATATATATATATATAT [XGTACX_site1760] | 10.2 ± 0.23
77 | GCATATATTATATATTTATTTATTTTTTTTTTTTAA [GTGCAC_negctrl_site193] | 8.32 ± 0.46
78 | TAAATTTGTGGGATTTCACACAGGTTTATTTACATT [CACACA_site5455] | 8.13 ± 0.45
79 | TTTTATTTATTTTATTGTACATATATAAAACTATGA [XGTACX_site3476] | 8.57 ± 0.42
80 | AAAAATTTTAATTAGGAACACACATATATATATATA [CACACA_site9016] | 10.1 ± 0.27
81 | AATTGAAAAGAATGAAGTACACATTTGATGATACAT [XGTACX_site5182] | 8.62 ± 0.33
82 | AATTGGAAGAAAAAAAAGGAAGGAAAGTTATTACAT [GTGCAC_negctrl_site74] | 8.62 ± 0.41
83 | TTATACACAAAAAAAAAAATATATATATATATATAT [XGTACX_negctrl_site5] | 10.2 ± 0.61
84 | AAATATATATATATATGTACACACACACATATAAAT [XGTACX_site847] | 8.5 ± 0.3
85 | ATTTTTTCATATTCTACACACGTGAACAAATGTGTC [CACACA_site3007] | 8.69 ± 0.36
86 | ATATATTTAATATTCACACATAATTATTTTTACTCT [CACACA_site5438] | 8.59 ± 0.38
87 | TATATTCTTTTAAACAGTACACACACACATATATAT [XGTACX_site1701] | 8.96 ± 0.44
88 | ATATATATATATATATGTACATATTTTTTATTTTAT [XGTACX_site5761] | 10.1 ± 0.5
